Experimental findings from PubChem BioAssay (Tox21) are described below.

Assay [1] concerns thyroid hormone receptor (rat, GH3 cells). In words: qHTS assay to identify small molecule agonists of the thyroid receptor (TR) signaling pathway (AID 743066; calls by dose curve).
The target of assay [2] is Estrogen receptor (Homo sapiens) (UniProt P03372). In words: qHTS assay to identify small molecule antagonists of the estrogen receptor alpha (ER-alpha) signaling pathway (AID 743069; active = well fitted curve in the direction sought with a large enough effect in the signal ratio in the repeat runs, not every such curve was filed as active; the % refers to the signal ratio). An outline of the steps: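 ER-alpha-UAS-bla GripTite HEK293 line; 2% charcoal-stripped FBS overnight; plated, 4 hr 37C/5% CO2; cpd in DMSO + 17beta-estradiol, 18 hr 37C; LiveBLAzer B/G FRET substrate 2 hr RT; fluorescence intensity.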
In general terms: In qHTS, concentration-response curves come from the screen itself.

Assay [3] in a line: qHTS assay to identify small molecule antagonists of the estrogen receptor alpha (ER-alpha) signaling pathway - cell viability counter screen (AID 743074; calls by dose curve;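 also: HEK293 cells carrying ER-alpha-UAS-bla reporter stimulated with 17beta-estradiol; nearly all actives have a fitted effect of over 45% in size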).
Assay [4] addresses Estrogen receptor (Homo sapiens) (UniProt P03372). In words: qHTS assay to identify small molecule agonists of the estrogen receptor alpha (ER-alpha) signaling pathway (AID 743075; calls by dose curve;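 also: HEK293 GripTite cells with ER-alpha and UAS-driven beta-lactamase reporter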).
The target is the same in assay [5]. In words: qHTS assay to identify small molecule agonists of the estrogen receptor alpha (ER-alpha) signaling pathway using the BG1 cell line (AID 743079). Also: nearly all actives have a fitted effect of over 20% in size. Also: potency is read from the fitted curve at half-maximal effect.
Assay [6] in a line: qHTS assay to identify small molecule antagonists of the estrogen receptor alpha (ER-alpha) signaling pathway using the BG1 cell line (AID 743080; calls by dose curve;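 also: BG1 cells stimulated with 17beta-estradiol alongside compound; nearly all actives have a fitted effect of over 25% in size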; also: potency is read from the fitted curve at half-maximal effect). In outline:
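Readout is ONE-Glo luminescence, taken 30 min at room temperature after reagent addition, preceded by a CellTiter-Fluor viability read; BG1-Luc-4E2 cells had received compound and 17beta-estradiol for 21.5 h at 37 C.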

Assay [7] in a line: qHTS assay to identify small molecule antagonists of the estrogen receptor alpha (ER-alpha) signaling pathway using the BG1 cell line - cell viability counter screen (AID 743081).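 Also: compound given together with 17beta-estradiol as the ER stimulus; series mostly up to about 70 µM; nearly all actives have a fitted effect of over 45% in size.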
The target of assay [8] is Aromatase (Homo sapiens) (UniProt P11511). Put plainly: qHTS assay to identify aromatase inhibitors (AID 743083). Also: nearly all actives have a fitted effect of over 55% in size. Also: potency is read from the fitted curve at half-maximal effect.
A short description of assay [9]: qHTS assay to identify aromatase inhibitors - cell viability counter screen (AID 743084).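 Also: cells stimulated with testosterone during compound exposure; nearly all actives have a fitted effect of over 55% in size.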 Also: potency is read from the fitted curve at half-maximal effect.
For assay [10], the target named is Aryl hydrocarbon receptor (Homo sapiens) (UniProt P35869). Put plainly: qHTS assay to identify small molecule that activate the aryl hydrocarbon receptor (AhR) signaling pathway (AID 743085). Also: nearly all actives have a fitted effect of over 15% in size. Also: potency is read from the fitted curve at half-maximal effect.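 As to activation: HG2L7.5c1 human HepG2 liver cells with stably integrated DRE-driven firefly reporter; series mostly up to about 70 µM.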 In outline: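 Stably transfected human liver carcinoma cells (HG2L7.5c1; 20 DRE-firefly luciferase) were incubated 5 h, dosed, and kept 24 h at 37C. Agonism was scored from increased luciferase luminescence.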

A short description of assay [11]: qHTS assay to identify small molecule that activate the aryl hydrocarbon receptor (AhR) signaling pathway - cell viability counter screen (AID 743086). Also: series mostly up to about 70 µM; nearly all actives have a fitted effect of over 45% in size. In outline: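 Cytotoxicity counter screen: CellTiter-Fluor signal (30 min, 37 C) in 4000 HepG2 cells/well carrying the DRE-luciferase reporter, following 24 h compound exposure at 37 C.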
A short description of assay [12]: qHTS assay to identify small molecule antagonists of the peroxisome proliferator-activated receptor gamma (PPARg) signaling pathway - cell viability counter screen (AID 743194). Also: nearly all actives have a fitted effect of over 55% in size. Particulars: Potency: co-treated with 50 nM rosiglitazone unless noted. An outline of the steps: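 Viability was measured as CellTiter-Glo luminescence in GeneBLAzer PPARg UAS-bla HEK293H cells. These cells had been exposed 17 h at 37 C to compounds together with rosiglitazone at 50 nM final, with the beta-lactamase readout taken in the same wells.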

Assay [13] is described as follows: qHTS assay for small molecule agonists of the antioxidant response element (ARE) signaling pathway (AID 743202; active = well fitted activation curve with a large enough effect in the signal ratio in the repeat runs, not every such curve was filed as active; the % refers to the signal ratio; also: potency is read from the fitted curve at half-maximal effect). In outline:
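Quantitative high-throughput format in HepG2 cells bearing an integrated ARE-beta-lactamase reporter. Compound exposure lasted 16 h at 37 C, and fluorescence was read 2 h after adding LiveBLAzer B/G substrate at room temperature.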

Assay [14] is described as follows: qHTS assay for small molecule activators of the heat shock response signaling pathway - cell viability counter screen (AID 743209). Also: nearly all actives have a fitted effect of over 50% in size. In outline:
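Luminescence from CellTiter-Glo, added after the beta-lactamase FRET read, gave the viability signal. Cells were HSE-bla HeLa treated with DMSO-dissolved compounds for 5 h at 37 C following overnight plating.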

The nature of assay [15]: qHTS assay to identify small molecule antagonists of the thyroid receptor (TR) signaling pathway (AID 743065). Also: nearly all actives have a fitted effect of over 55% in size. Also: potency is read from the fitted curve at half-maximal effect. In outline: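 Antagonism measured as loss of luciferase signal in GH3 cells stably carrying a TRE-luciferase reporter, co-treated with compound and T3 (1 nM final) for 23.5 h at 37 C. Viability was read in the same well by CellTiter-Fluor.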
A short description of assay [16]: qHTS assay for small molecule agonists of the antioxidant response element (ARE) signaling pathway - cell viability counter screen (AID 743203; calls by dose curve; also: nearly all actives have a fitted effect of over 55% in size). An outline of the steps: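 HepG2 cells carrying ARE-driven beta-lactamase; 2,000 cells/well; 5 hrs plating; compound pinned from DMSO; 16 hrs 37C/5% CO2; CellTiter-Glo added; 30 min RT; luminescence.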
Assay [17] can be described thus: qHTS assay to identify small molecule agonists of the peroxisome proliferator-activated receptor delta (PPARd) signaling pathway - cell viability counter screen (AID 743211). Also: nearly all actives have a fitted effect of over 55% in size. In outline: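 In the same wells used for beta-lactamase reporter measurement, cytotoxicity is scored by CellTiter-Glo. HEK293H PPARd-bla cells receive compound for 17 h at 37C following a 5 h settling period.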

Assay [18] deals with Peroxisome proliferator-activated receptor gamma (Homo sapiens) (UniProt P37231). In words: qHTS assay to identify small molecule agonists of the peroxisome proliferator-activated receptor gamma (PPARg) signaling pathway (AID 743094; active = well fitted activation curve with a large enough effect in the signal ratio in the repeat runs, not every such curve was filed as active; the % refers to the signal ratio). An outline of the steps:
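Beta-lactamase FRET fluorescence was the read-out after a 1 h room-temperature substrate step, following 17 h compound treatment at 37C of HEK293H cells expressing a UAS-driven bla reporter responsive to PPARg.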

Assay [19] has the same target. In words: qHTS assay to identify small molecule antagonists of the peroxisome proliferator-activated receptor gamma (PPARg) signaling pathway (AID 743191; calls by dose curve; also: series mostly up to about 63 µM; nearly all actives have a fitted effect of over 30% in size). An outline of the steps:
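Beta-lactamase reporter under UAS control in HEK293H PPARg-bla cells; compound treatment 17 h at 37C. Read-out: fluorescence intensity after 1 h room-temperature incubation with LiveBLAzer B/G FRET substrate.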

Assay [20] in a line: qHTS assay for small molecule activators of the heat shock response signaling pathway (AID 743210; active = well fitted activation curve with a large enough effect in the signal ratio in the repeat runs, with a control signal flat, not every such curve was filed as active; the % refers to the signal ratio;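 also: HeLa cells with beta-lactamase reporter driven by heat shock elements; series mostly up to about 63 µM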). In outline:
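HeLa HSE-bla cells, overnight plating; cpd in DMSO 5 h, 37 C; LiveBLAzer B/G FRET substrate 2.5 h RT; fluorescence intensity read.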

Values joined by “and” are separate entries in the source; they are usually repeats but may differ in a detail not shown here. Equal values may be shown once. Results filed as inconclusive are left out. The source holds several records for some structures; these can differ, active in one and inactive in another. Active and inactive are the calls of the source. Unless noted, calls follow the shape of the dose curve; as a rule, active = well fitted curve in the direction sought with a large enough effect in the repeat runs; inconclusive = weak or mixed curves; inactive = no such curve, though single readings can be large; an effect the other way counts as inactive or inconclusive.

Chain of Aryl hydrocarbon receptor (Homo sapiens) (P35869 whole entry, looked up): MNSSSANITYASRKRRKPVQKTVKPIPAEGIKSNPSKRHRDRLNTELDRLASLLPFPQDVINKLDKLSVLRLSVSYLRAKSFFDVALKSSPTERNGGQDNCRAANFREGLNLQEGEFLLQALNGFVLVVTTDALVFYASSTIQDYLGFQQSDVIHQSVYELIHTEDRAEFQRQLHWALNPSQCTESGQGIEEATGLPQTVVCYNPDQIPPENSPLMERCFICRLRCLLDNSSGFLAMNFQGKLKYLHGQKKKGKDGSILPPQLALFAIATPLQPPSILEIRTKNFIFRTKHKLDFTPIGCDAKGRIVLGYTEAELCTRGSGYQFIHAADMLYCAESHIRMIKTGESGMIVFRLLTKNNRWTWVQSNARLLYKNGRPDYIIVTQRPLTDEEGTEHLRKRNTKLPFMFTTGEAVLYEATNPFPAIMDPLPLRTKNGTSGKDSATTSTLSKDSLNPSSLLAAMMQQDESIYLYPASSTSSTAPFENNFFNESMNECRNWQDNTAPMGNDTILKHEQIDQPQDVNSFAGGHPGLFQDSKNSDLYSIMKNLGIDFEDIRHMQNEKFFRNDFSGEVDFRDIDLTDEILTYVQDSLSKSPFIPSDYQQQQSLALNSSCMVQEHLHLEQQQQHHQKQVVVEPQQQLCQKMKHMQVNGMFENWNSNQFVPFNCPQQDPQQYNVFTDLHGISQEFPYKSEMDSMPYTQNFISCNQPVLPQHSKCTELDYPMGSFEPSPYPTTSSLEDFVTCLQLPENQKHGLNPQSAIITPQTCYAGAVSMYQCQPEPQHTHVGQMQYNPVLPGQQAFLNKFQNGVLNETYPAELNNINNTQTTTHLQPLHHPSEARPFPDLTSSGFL
Chain of Peroxisome proliferator-activated receptor gamma (Homo sapiens) (P37231 whole entry, looked up): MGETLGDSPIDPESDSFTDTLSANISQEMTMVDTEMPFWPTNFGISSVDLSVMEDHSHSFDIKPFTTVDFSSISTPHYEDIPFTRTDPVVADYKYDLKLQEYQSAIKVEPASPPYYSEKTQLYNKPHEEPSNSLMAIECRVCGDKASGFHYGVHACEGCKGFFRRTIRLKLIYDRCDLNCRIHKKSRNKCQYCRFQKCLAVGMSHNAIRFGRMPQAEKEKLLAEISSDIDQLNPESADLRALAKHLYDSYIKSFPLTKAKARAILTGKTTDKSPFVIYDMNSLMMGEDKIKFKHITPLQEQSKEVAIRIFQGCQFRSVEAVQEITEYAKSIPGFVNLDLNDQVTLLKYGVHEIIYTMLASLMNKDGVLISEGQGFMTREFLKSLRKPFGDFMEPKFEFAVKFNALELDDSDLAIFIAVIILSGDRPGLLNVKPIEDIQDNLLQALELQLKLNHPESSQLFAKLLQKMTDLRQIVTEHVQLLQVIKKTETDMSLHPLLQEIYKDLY
Chain of Estrogen receptor (Homo sapiens) (P03372 whole entry, looked up): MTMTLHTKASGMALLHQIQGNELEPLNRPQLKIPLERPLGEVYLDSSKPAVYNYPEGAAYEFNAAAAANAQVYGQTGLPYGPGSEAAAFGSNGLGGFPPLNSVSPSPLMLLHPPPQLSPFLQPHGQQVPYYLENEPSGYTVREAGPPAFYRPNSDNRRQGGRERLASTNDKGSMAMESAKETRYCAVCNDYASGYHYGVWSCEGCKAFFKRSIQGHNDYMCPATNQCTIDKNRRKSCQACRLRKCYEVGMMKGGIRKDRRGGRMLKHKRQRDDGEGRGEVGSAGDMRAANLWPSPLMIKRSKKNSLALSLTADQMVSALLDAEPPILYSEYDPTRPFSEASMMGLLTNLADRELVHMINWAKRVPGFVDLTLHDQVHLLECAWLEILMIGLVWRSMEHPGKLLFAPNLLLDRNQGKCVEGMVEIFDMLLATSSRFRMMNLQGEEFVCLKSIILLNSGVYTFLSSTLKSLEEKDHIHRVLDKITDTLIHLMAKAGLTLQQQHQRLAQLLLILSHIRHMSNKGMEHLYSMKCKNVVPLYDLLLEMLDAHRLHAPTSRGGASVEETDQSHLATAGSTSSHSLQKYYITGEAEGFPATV
Chain of Aromatase (Homo sapiens) (P11511 whole entry, looked up): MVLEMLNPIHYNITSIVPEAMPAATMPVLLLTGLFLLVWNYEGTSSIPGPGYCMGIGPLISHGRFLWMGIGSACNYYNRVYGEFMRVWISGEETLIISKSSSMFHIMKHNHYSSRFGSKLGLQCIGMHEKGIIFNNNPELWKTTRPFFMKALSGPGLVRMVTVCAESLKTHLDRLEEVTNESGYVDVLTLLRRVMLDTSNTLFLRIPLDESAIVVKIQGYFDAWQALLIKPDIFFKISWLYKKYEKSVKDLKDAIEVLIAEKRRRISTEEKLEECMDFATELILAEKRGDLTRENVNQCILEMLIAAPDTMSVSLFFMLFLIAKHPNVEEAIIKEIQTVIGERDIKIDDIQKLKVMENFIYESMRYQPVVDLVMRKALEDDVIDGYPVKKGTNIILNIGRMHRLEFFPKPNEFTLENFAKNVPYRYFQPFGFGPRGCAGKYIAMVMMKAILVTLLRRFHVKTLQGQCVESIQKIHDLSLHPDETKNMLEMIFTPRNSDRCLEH

Turning to `Brc1ccc(Oc2cc(Br)c(Br)cc2Br)c(Br)c1`, the Potency entry in assay [1], in assay [2], in [3], in [4], in [6] and in assay [7] was “inactive” each time. Further, the Potency entry in [8], in assay [9], in assay [10], in [11], in assay [12] and in [13] was “inactive” each time. Also, the Potency result in [14] was “inactive”. Further, the Potency entry in [5] was “inactive and 61.6 µM (active)”.
Take `C=CC(=O)OCCO`: the Potency entry in assay [15], in assay [1], in assay [3], in assay [7], in assay [11] and in [12] was “inactive” each time. For the same compound, the Potency entry in assay [16], in [14] and in assay [17] was “inactive” in each case.
In the case of `CCOC(=O)C(C)OC(=O)c1cc(Oc2ccc(C(F)(F)F)cc2Cl)ccc1[N+](=O)[O-]` (stereo not given), the Potency entry in assay [1], in assay [3], in assay [4], in [7], in [8] and in assay [9] was “inactive” throughout. Moreover, the Potency result in [10], in assay [11], in assay [18], in assay [12], in [16] and in assay [14] was “inactive” throughout. Besides, in assay [6], the Potency was 48.3 µM (active).
For `Cc1ccc(N)c(N)c1`, the Potency is 12.2 µM (active) and 19.3 µM (active) in [15]; 8.66 µM (active) and 10.9 µM (active) in assay [13]. The Potency result in assay [1], in [3], in [7], in assay [11], in assay [12] and in assay [16] was “inactive” in each case. Besides, the Potency entry in assay [14] and in assay [17] was “inactive” throughout.
For `CCC(CC)Nc1c([N+](=O)[O-])cc(C)c(C)c1[N+](=O)[O-]`, the Potency result in [1], in [3], in assay [7], in assay [9], in assay [10] and in assay [11] was “inactive” each time. Moreover, the Potency entry in assay [18], in [19], in assay [12], in assay [13], in assay [16] and in assay [14] was “inactive” throughout. Further, the Potency entry in [20] and in assay [17] was “inactive” in each case.
`CC(C)=CC1C(C(=O)OCc2coc(Cc3ccccc3)c2)C1(C)C` (stereo not given): the Potency entry in assay [1], in [2], in assay [3], in assay [4], in [5] and in assay [6] was “inactive” each time. Further, the Potency entry in assay [7], in [8], in assay [9], in [10], in assay [11] and in [12] was “inactive” in each case. Also, the Potency result in [16], in [14] and in [17] was “inactive” each time. Further, the Potency in [13] was 54.5 µM (active) and 30.6 µM (active).
As for `Nc1ccc(-c2ccc(N)c(N)c2)cc1N`, the Potency result in assay [3], in [7], in [12], in assay [16], in [14] and in assay [17] was “inactive” each time. Besides, the Potency in assay [8] is 6.09 µM (active) and inactive; in assay [9] it was 54.3 µM (active) and inactive; in assay [10], 484 nM (active) and 3.06 µM (active).
